We go through seven molecules from PubChem BioAssay (NCI).

Structures are written as SMILES. About 83,000 compounds went through this panel and 20% of them were active in at least one assay; those are over-represented in the sample as a whole.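 96-well plates, one dose, 48 hours. Percent growth reported; active if below 10.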 A number with no mark means an inactive call. Activity calls are given as the source filed them.

Common to all, as to assay: NCI-60 one-dose screen, 48 h (100 = growth as untreated, 0 = no growth, -100 = all killed)
For one assay, the system named is NCI-H23 lung. Conditions: 10 µM unless noted.
The next assay concerns NCI-H226 lung. The note with it: 10 µM unless noted.
The test system of the next assay is NCI-H322M lung. The note with it: 10 µM unless noted.
The next assay relates to HOP-62 NSCLC. Conditions: 10 µM unless noted.
Another assay deals with NCI-H522 lung. Conditions: 10 µM unless noted.
In another assay the test system is A549/ATCC NSCLC. Conditions: 10 µM unless noted.
The next assay relates to 786-0 renal. Conditions: 10 µM unless noted.
Another assay relates to COLO 205 colon. Conditions: 10 µM unless noted.
The test system of the next assay is DU-145 prostate. Conditions: 10 µM unless noted.
In the next assay the test system is K-562 leukemia. Conditions: 10 µM unless noted.
In the next assay the test system is MALME-3M melanoma. The note with it: 10 µM unless noted.
The subject of another assay is MDA-MB-231 breast. Conditions: 10 µM unless noted.
The subject of the next assay is RXF 393 renal. The note with it: 10 µM unless noted.
The next assay concerns SF-268 CNS. Conditions: 10 µM unless noted.
The test system of the next assay is SF-295 CNS. The note with it: 10 µM unless noted.
In another assay the test system is SF-539 CNS. Conditions: 10 µM unless noted.
In another assay the test system is UACC-257 melanoma. Conditions: 10 µM unless noted.
The subject of the next assay is M14 melanoma. Conditions: 10 µM unless noted.
Another assay concerns HCT-15 colon. The note with it: 10 µM unless noted.
In another assay the test system is HOP-92 NSCLC. Conditions: 10 µM.

With `CC[n+]1c(-c2ccccc2)c2cc(N)ccc2c2ccc(N)cc21`, the growth in the assay on NCI-H23 lung was -9.43% (active); in the assay with NCI-H226 lung, 25.2%; with NCI-H322M lung, 25.9%; with HOP-62 NSCLC, 1.84% (active); in the assay on NCI-H522 lung it was -28.2% (active); in the assay with A549/ATCC NSCLC it was 30.2%. Moreover, the growth is 15.6% with 786-0 renal; -27.9% (active) in the assay on COLO 205 colon; 9.09% (active) in the assay on DU-145 prostate; 39% in the assay on K-562 leukemia; -25% (active) in the assay with MALME-3M melanoma; 33.1% with MDA-MB-231 breast. Besides, the growth with RXF 393 renal is -16.7% (active); with SF-268 CNS, -26.3% (active); in the assay with SF-295 CNS it was 13.6%; in the assay with SF-539 CNS, -12.7% (active); in the assay on UACC-257 melanoma, -19.3% (active); with M14 melanoma, 33%. Further, the growth in the assay on HCT-15 colon is 88.9%.

For the molecule `NCCc1ccc(OCc2ccccc2)c(OCc2ccccc2)c1`, the growth in the assay on NCI-H23 lung was 87.6%; in the assay on NCI-H226 lung, 103%; in the assay on NCI-H322M lung, 85.4%; in the assay on HOP-62 NSCLC, 87.3%; in the assay with HOP-92 NSCLC it was -2.74% (active); in the assay with 786-0 renal, 84.2%. For the same molecule, the growth in the assay on COLO 205 colon is 13.5%; in the assay with DU-145 prostate it was 97.3%; with K-562 leukemia, 30.8%; with MALME-3M melanoma it was 106%; in the assay with MDA-MB-231 breast, 79.2%; in the assay on RXF 393 renal it was 62.2%. For the same molecule, the growth in the assay with SF-268 CNS was 89.2%; in the assay with SF-295 CNS it was 97.1%; with SF-539 CNS, 93.1%; in the assay on M14 melanoma, 102%; with HCT-15 colon it was 75.3%.

Turning to `CCOC(=O)C(NC(=O)C(Cc1ccc(N(CCCl)CCCl)cc1)NC(C)=O)C(C)C` (configuration not stated), the growth in the assay with NCI-H23 lung was 81%; in the assay on NCI-H226 lung, 90.8%; in the assay on NCI-H322M lung it was 95.4%; with HOP-62 NSCLC it was 83.5%; in the assay on HOP-92 NSCLC it was 98.7%; in the assay on NCI-H522 lung it was 64.1%. For the same molecule, the growth in the assay on A549/ATCC NSCLC is 56%; with 786-0 renal it was 88.6%; in the assay with COLO 205 colon it was 66.5%; with DU-145 prostate it was 99.7%; with K-562 leukemia, 85.6%; with MALME-3M melanoma, 91.7%. For the same molecule, the growth with MDA-MB-231 breast is 96.8%; with RXF 393 renal, 96.4%; in the assay on SF-268 CNS, 71.5%; in the assay on SF-295 CNS it was 86%; with SF-539 CNS, 77.3%; in the assay with UACC-257 melanoma, 87.2%. Also, the growth is 84.1% in the assay on M14 melanoma and 94.9% in the assay with HCT-15 colon.

Take `C[C@H]1CCC/C=C/[C@@H]2C[C@H](O)C[C@H]2[C@H](O)/C=C/C(=O)O1`: the growth in the assay with NCI-H23 lung was -1.79% (active); with NCI-H226 lung, -36.3% (active); with NCI-H322M lung, 5.77% (active); in the assay with HOP-62 NSCLC, 4.67% (active); with NCI-H522 lung, -43.6% (active); in the assay on A549/ATCC NSCLC it was 13.1%. The growth in the assay on 786-0 renal was -37.3% (active); in the assay with COLO 205 colon, -75.4% (active); in the assay with DU-145 prostate, -7.84% (active); with K-562 leukemia, 5.56% (active); with MALME-3M melanoma, -73% (active); in the assay on MDA-MB-231 breast, -68% (active). Further, the growth in the assay with RXF 393 renal is 11%; with SF-268 CNS, 10.3%; with SF-295 CNS, 20.9%; in the assay with SF-539 CNS it was 27.1%; with UACC-257 melanoma, 13.1%; in the assay with M14 melanoma it was -9.75% (active). The growth in the assay with HCT-15 colon is -28.2% (active).

For `Cc1cc(N=Nc2ccccc2C)ccc1N`, the growth in the assay on NCI-H23 lung is 79.6%; with NCI-H226 lung it was 71.1%; in the assay on NCI-H322M lung, 89.2%; in the assay with HOP-62 NSCLC it was 69.3%; in the assay with HOP-92 NSCLC, 48.8%; with NCI-H522 lung it was 57.6%. Besides, the growth in the assay with A549/ATCC NSCLC was 47.6%; in the assay with 786-0 renal, -13.5% (active); with COLO 205 colon, 111%; in the assay on DU-145 prostate, 68.1%; with K-562 leukemia, 65.7%; with MALME-3M melanoma, 68.6%. Besides, the growth was 75.1% in the assay on MDA-MB-231 breast; 99.6% with RXF 393 renal; 47.3% in the assay on SF-268 CNS; 83.9% with SF-295 CNS; 48.9% with SF-539 CNS; 132% in the assay with UACC-257 melanoma. Also, the growth in the assay on HCT-15 colon was 84.9%.

For `CC[C@@]1(O)C[C@H](OC2CC(N(C)C)C(OC3CC(O)C(OC4CCC(=O)C(C)O4)C(C)O3)C(C)O2)c2c(cc3c(c2O)C(=O)c2c(O)ccc(O)c2C3=O)[C@H]1C(=O)OC` (some centres not stated), the growth was -8.87% (active) in the assay on NCI-H23 lung; -55.7% (active) with NCI-H226 lung; -17.8% (active) in the assay on NCI-H322M lung; 5.22% (active) in the assay with HOP-62 NSCLC; -48.1% (active) in the assay on NCI-H522 lung; -10.6% (active) in the assay on A549/ATCC NSCLC. Further, the growth is 17.3% in the assay on 786-0 renal; 11.1% with COLO 205 colon; 1.38% (active) in the assay with DU-145 prostate; 0.0817% (active) in the assay with K-562 leukemia; -12.2% (active) in the assay on MALME-3M melanoma; 28.4% in the assay with MDA-MB-231 breast. For the same molecule, the growth with RXF 393 renal is 12.6%; in the assay with SF-268 CNS it was 22.7%; in the assay on SF-295 CNS, 8.52% (active); with SF-539 CNS, -5.75% (active); with UACC-257 melanoma it was -30.9% (active); in the assay on M14 melanoma, 3.55% (active). In addition, in the assay on HCT-15 colon, the growth is -70.6% (active).

With `CCC(=O)OC1CCn2c1nc1c2C(=O)C(C)=C(N2CC2)C1=O` (configuration not stated), the growth was -28.5% (active) in the assay with NCI-H23 lung; -23% (active) with NCI-H226 lung; -5.88% (active) in the assay on NCI-H322M lung; -29.4% (active) in the assay on HOP-62 NSCLC; 80.9% in the assay with HOP-92 NSCLC; -43% (active) in the assay with NCI-H522 lung. The growth in the assay with A549/ATCC NSCLC was 2.51% (active); in the assay with 786-0 renal it was -16.5% (active); in the assay on COLO 205 colon, -74.3% (active); in the assay on K-562 leukemia, 9.08% (active); with MALME-3M melanoma it was -60.4% (active); in the assay with MDA-MB-231 breast it was 71.7%. Also, the growth was -79.8% (active) in the assay with RXF 393 renal; 7.54% (active) with SF-268 CNS; 2.01% (active) with SF-295 CNS; -33.6% (active) with SF-539 CNS; -55.7% (active) in the assay with UACC-257 melanoma; -58.1% (active) in the assay with M14 melanoma. Moreover, the growth with HCT-15 colon is 2.82% (active).
